Assay [1] can be described thus: qHTS assay to identify small molecule antagonists of the estrogen related receptor (ERR) signaling pathway from Tox21 library - cell viability counter screen (AID 1224834). Note: nearly all actives have a fitted effect of over 30% in size. Note: potency is the fitted concentration of half-maximal effect. The essentials: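 Compounds in DMSO were pinned onto ERR cells that had been incubated for 6 h, and the plates were held at 37 C for 17.5 h. CellTiter-Fluor reagent was then added and fluorescence was measured after 30 min.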
On the technique in general: Quantitative high-throughput screening tests each substance at several concentrations.

The target of assay [2] is Luciferin 4-monooxygenase (Photinus pyralis) (UniProt P08659). Description: qHTS assay to identify small molecule inhibitors of firefly luciferase (AID 1224835). For activity change, negative = inhibition: series mostly up to about 120 µM. Note: nearly all actives have a fitted effect of over 25% in size. Note: potency is the fitted concentration of half-maximal effect. Summed up: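 Quantitative HTS format; KM concentrations of both substrates. Purified P. pyralis FLuc activity quantified from luminescence images.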
Assay [3] is described as follows: qHTS assay to identify small molecule agonists of the constitutive androstane receptor (CAR) signaling pathway - cell viability counter screen (AID 1224836). Note: series mostly up to about 92 µM; nearly all actives have a fitted effect of over 45% in size. The essentials: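 Cells were seeded and incubated 4 hrs. Compounds were added across 15 concentrations together with PK11195 at 0.75 uM final. Plates were incubated 23 hrs at 37 C. CellTiter-Fluor was added and fluorescence measured.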

Assay [4] in a line: qHTS assay to identify small molecule antagonists of the constitutive androstane receptor (CAR) signaling pathway - cell viability counter screen (AID 1224837). Note: series mostly up to about 92 µM; nearly all actives have a fitted effect of over 45% in size. The essentials:
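Cells are seeded, rested 4 hr at 37 C/5% CO2, dosed with compound (15-point series) and 50 nM CITCO, incubated a further 23 hr, and then CellTiter-Fluor reagent is added before fluorescence is read. The line is HepG2 with stable hCAR and CYP2B6-2.2kb.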

Assay [5] addresses Nuclear receptor subfamily 1 group I member 3 (Homo sapiens) (UniProt Q14994). Description: qHTS assay to identify small molecule antagonists of the constitutive androstane receptor (CAR) signaling pathway (AID 1224838).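 Note: HepG2 cells stably expressing hCAR with CYP2B6 luciferase reporter stimulated by CITCO; nearly all actives have a fitted effect of over 40% in size.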 Summed up: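 Luminescence from a CYP2B6-2.2kb promoter reporter in hCAR-expressing HepG2 cells reflects CAR signaling. Cells received compounds at 15 concentrations and 50 nM CITCO (final), then incubated 24 h at 37 C/5% CO2.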

The target is the same in assay [6]. Description: qHTS assay to identify small molecule agonists of the constitutive androstane receptor (CAR) signaling pathway (AID 1224839).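 For activation: HepG2 cells stably carrying human CAR and a CYP2B6 luciferase reporter; series mostly up to about 92 µM.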 Note: nearly all actives have a fitted effect of over 15% in size. Note: potency is the fitted concentration of half-maximal effect. Summed up: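 Cells were plated and incubated 4 hrs, then dosed with compounds at 15 concentrations. PK11195 was added to 0.75 uM final. After 24 hrs at 37 C, luciferase luminescence was measured.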
A short description of assay [7]: qHTS assay to identify small molecule antagonists of the estrogen related receptor signaling pathway with the pleiotropic PPARgamma coactivator (PGC) from Tox21 10K library - cell viability counter screen (AID 1224840; active = well fitted cell-killing curve with a large enough effect in the repeat runs, not every such curve was filed as active; note: nearly all actives have a fitted effect of over 40% in size). Summed up:
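Cell viability is measured by CellTiter-Fluor fluorescence in PGC/ERR cells that receive compounds after a 6-hour attachment period and are then incubated 17.5 hours at 37 C.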

Assay [8] in a line: qHTS assay to identify small molecule agonists of the estrogen related receptor signaling pathway with the pleiotropic PPARgamma coactivator (PGC) (AID 1224823). The essentials:
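Luminescence from One-Glo reagent (30 min, room temperature) was read after 18 h compound treatment at 37 C of PGC/ERR cells plated 6 h beforehand; compounds delivered in DMSO by pin tool.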

The nature of assay [9]: qHTS assay to identify small molecule antagonists of the estrogen related receptor signaling pathway with the pleiotropic PPARgamma coactivator (PGC) from Tox21 10K library (AID 1224841; call rule not given here; note: series mostly up to about 92 µM; actives are mostly falling curves and most rising ones were filed inactive; nearly all actives have a fitted effect of over 50% in size). The essentials:
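Cells stably carrying the PGC/ERR reporter, seeded at 2,000 per well, received pin-transferred compounds 6 h post-plating. Exposure lasted 18 h at 37 C. Signal: One-Glo luminescence.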

The nature of assay [10]: qHTS assay to identify small molecule agonists of the estrogen related receptor signaling pathway with the pleiotropic PPARgamma coactivator (PGC) from Tox21 10K library (AID 1224842). Note: nearly all actives have a fitted effect of over 15% in size. Note: potency is the fitted concentration of half-maximal effect. Summed up: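 PGC/ERR reporter cells (NTP line) were seeded 2,000 per well, rested 6 h at 37 C/5% CO2, then pin-dosed with compounds in DMSO for 18 h at 37 C; luciferase read by One-Glo luminescence after 30 min at room temperature.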

Records with an inconclusive call do not appear. Unmarked numbers belong to inactive results. Activity calls are given as the source filed them. Unless noted, calls come from the whole dose curve; as a rule, active = well fitted curve in the direction sought with a large enough effect in the repeat runs; inconclusive = weak or mixed curves; inactive = no such curve, though single readings can be large; an effect the other way counts as inactive or inconclusive.
% is set by controls: 0 for no effect and ±100 for the full control effect.

Sequence of Luciferin 4-monooxygenase (Photinus pyralis) (P08659 whole entry, looked up): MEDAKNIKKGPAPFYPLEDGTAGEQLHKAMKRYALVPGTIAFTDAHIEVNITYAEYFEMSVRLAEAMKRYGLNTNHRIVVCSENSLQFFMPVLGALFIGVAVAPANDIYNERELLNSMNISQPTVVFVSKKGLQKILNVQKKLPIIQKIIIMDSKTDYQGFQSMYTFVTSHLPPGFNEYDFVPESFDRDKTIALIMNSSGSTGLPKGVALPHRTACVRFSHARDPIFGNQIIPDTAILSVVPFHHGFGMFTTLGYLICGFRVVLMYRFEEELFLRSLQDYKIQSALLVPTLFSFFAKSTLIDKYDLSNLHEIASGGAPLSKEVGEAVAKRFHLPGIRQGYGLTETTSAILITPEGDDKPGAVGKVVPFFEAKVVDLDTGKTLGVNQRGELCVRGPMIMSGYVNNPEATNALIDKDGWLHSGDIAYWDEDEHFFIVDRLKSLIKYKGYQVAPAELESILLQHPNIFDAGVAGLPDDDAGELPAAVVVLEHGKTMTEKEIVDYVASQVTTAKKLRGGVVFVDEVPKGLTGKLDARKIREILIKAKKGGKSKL
Sequence of Nuclear receptor subfamily 1 group I member 3 (Homo sapiens) (Q14994 whole entry, looked up): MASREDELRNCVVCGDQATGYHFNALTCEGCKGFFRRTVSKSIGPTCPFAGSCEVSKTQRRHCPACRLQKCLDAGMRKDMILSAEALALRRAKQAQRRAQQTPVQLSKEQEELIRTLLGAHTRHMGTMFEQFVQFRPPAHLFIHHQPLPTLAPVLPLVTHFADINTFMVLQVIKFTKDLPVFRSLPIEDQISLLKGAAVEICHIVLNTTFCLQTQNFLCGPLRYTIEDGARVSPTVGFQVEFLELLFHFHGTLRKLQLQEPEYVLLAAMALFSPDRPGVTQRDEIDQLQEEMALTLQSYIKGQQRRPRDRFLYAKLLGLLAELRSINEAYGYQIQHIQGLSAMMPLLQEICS

On to `CO[Si](OC)(OC)OC`, for which the Potency entry in assay [1], in assay [2], in assay [5] and in assay [6] was “inactive” each time. Also, the compound was called inactive in assay [3], in [4] and in assay [7].
For the compound `NC(=S)Nc1cccc2ccccc12`, the figures for the viability change, negative = cytotoxic in assay [1], in assay [3] and in assay [7] were 1.64% [at 8.39 µM], -0.893% [at 8.39 µM] and 3.04% [at 8.39 µM], respectively. Further, the activity change, negative = inhibition in [2] is 2.89% [at 10.5 µM]. Besides, the activity change, negative = cytotoxicity in assay [4] was -0.426% [at 8.39 µM]. In addition, the activity, negative = inhibition in [5] is 3.74% [at 8.39 µM]. For the same compound, the activation in assay [6] is 2.72% [at 8.39 µM].
On to `CCCCCCCCCCC1CO1` (centres undefined), for which the Potency entry in assay [1], in assay [2], in [5] and in assay [6] was “inactive” throughout. The call in assay [3], in assay [4] and in assay [7] was inactive.
In the case of `COc1cc(C)cc(O)c1`, the Potency result in assay [1], in assay [2], in [5] and in [6] was “inactive” each time. Moreover, the call in [3], in assay [4] and in assay [7] was inactive.
Turning to `CN(C)C(=O)C(CCN1CCC(O)(c2ccc(Cl)cc2)CC1)(c1ccccc1)c1ccccc1`, the compound was classed as inactive in assay [8]. Moreover, the Potency in assay [1] was 26.6 µM (active). The Potency result in assay [2], in [9] and in assay [10] was “inactive” in each case.
Regarding `NC(=O)Nc1nc2ccccc2[nH]1`, the Potency result in [1], in [2], in assay [5] and in assay [6] was “inactive” in each case. The compound was called inactive in [3], in assay [4] and in assay [7].
For the compound `CC(=O)NC(Cc1ccccc1)C(=O)O` (centres undefined), the Potency entry in [1], in [2], in assay [5] and in assay [6] was “inactive” each time. For the same compound, the outcome in assay [3], in [4] and in [7] was inactive.
Regarding `NS(=O)(=O)c1cc2c(cc1Cl)NC(CSCc1ccccc1)=NS2(=O)=O`, the Potency entry in assay [1], in assay [2], in assay [5] and in assay [6] was “inactive” throughout. Moreover, the compound was called inactive in assay [3], in [4] and in [7].
For the compound `CC(C)(O)Cc1ccccc1`, the Potency result in assay [1], in [2], in [5], in assay [6], in assay [9] and in [10] was “inactive” in each case. Besides, the call in [3], in assay [4] and in [7] was inactive.
Consider `CO[Si](CCCNCCC[Si](OC)(OC)OC)(OC)OC`, for which the Potency entry in [1], in assay [2], in assay [5] and in [6] was “inactive” each time. Moreover, the result in [3], in assay [4] and in assay [7] was inactive.
`CC(C)c1cccc(C(C)C)c1N`: the Potency entry in [1], in assay [2], in assay [5], in [6], in assay [9] and in assay [10] was “inactive” in each case. Besides, the compound was classed as inactive in assay [3], in assay [4] and in [7].
Regarding `C=C(C)C(=O)NCCC[N+](C)(C)C`, the Potency result in assay [1], in assay [2], in assay [5] and in assay [6] was “inactive” each time. The compound was called inactive in assay [3], in assay [4] and in assay [7].
In the case of `NS(=O)(=O)c1cc2c(cc1C(F)(F)F)NC(Cc1ccccc1)NS2(=O)=O` (centres undefined), the Potency result in assay [1], in assay [2], in assay [5] and in assay [6] was “inactive” each time. For the same compound, the result in [3], in assay [4] and in [7] was inactive.
For the compound `O=C(O)/C=C/c1ccc(/C=C/C(=O)O)cc1`, the Potency entry in assay [1], in assay [2], in assay [5] and in assay [6] was “inactive” in each case. The compound was called inactive in [3], in assay [4] and in assay [7].
`COc1cc(O)cc(O)c1`: the Potency result in assay [1], in [2], in [5] and in assay [6] was “inactive” throughout. Besides, the outcome in [3], in assay [4] and in assay [7] was inactive.
Regarding `C=C(C)[C@H]1CC=C(C)CC1`, the Potency entry in assay [1], in assay [2], in [5] and in assay [6] was “inactive” throughout. Also, the outcome in assay [3], in assay [4] and in assay [7] was inactive.
Consider `COCc1ccc(COC)cc1`, for which the Potency entry in assay [1], in [2], in assay [5] and in assay [6] was “inactive” in each case. Moreover, the call in assay [3], in assay [4] and in [7] was inactive.
As to `O=c1[nH]c(=O)n([C@H]2O[C@H](CO)[C@@H](O)[C@@H]2O)cc1/C=C\Br`, the Potency result in [1], in assay [2], in [5] and in assay [6] was “inactive” each time. The outcome in assay [3], in [4] and in assay [7] was inactive.
Turning to `CC(C)[N+](C)(C)CC(O)COc1cccc2ccccc12` (centres undefined), the Potency result in assay [1], in assay [2], in [5] and in assay [6] was “inactive” in each case. The outcome in [3], in [4] and in assay [7] was inactive.
`c1ccc(SCCSc2ccccc2)cc1`: the Potency result in assay [1], in assay [5] and in assay [9] was “inactive” throughout. For the same compound, the Potency in [2] was 7.9 µM (active); in [6], 17.1 µM (active); in assay [10] it was 5.4 µM (active). For the same compound, the compound was classed as inactive in assay [3], in [4] and in [7].
On to `CC(O)CN(CCCN(C)C)CCCN(C)C` (centres undefined), for which the Potency result in assay [1], in assay [2], in [5] and in [6] was “inactive” throughout. Besides, the compound was called inactive in assay [3], in assay [4] and in [7].
Take `COc1ccc(N=[N+]([O-])c2ccc(OC)cc2)cc1`: the Potency entry in assay [1] and in [5] was “inactive” in each case. Further, the results for the Potency in [2] and in assay [6] were 0.222 µM (active) and 0.762 µM (active), respectively. The compound was called inactive in [3], in assay [4] and in assay [7].
Consider `CC(C=O)Cc1ccc(C(C)C)cc1` (centres undefined), for which the Potency entry in [1], in [2], in assay [5] and in assay [6] was “inactive” in each case. Further, the result in [3], in assay [4] and in assay [7] was inactive.
On to `CC(C)COC(=O)c1ccccc1O`, for which the Potency result in [1], in [2], in assay [5] and in assay [6] was “inactive” each time. Moreover, the compound was called inactive in [3], in [4] and in [7].
`O=C1CC2(CCCC2)CC(=O)N1`: the Potency entry in assay [1], in assay [2], in [5] and in assay [6] was “inactive” each time. Further, the outcome in assay [3], in assay [4] and in assay [7] was inactive.
For `CC(C)(C)N(CCO)CCO`, the Potency entry in assay [1], in assay [2], in assay [5] and in [6] was “inactive” each time. Also, the result in [3], in assay [4] and in assay [7] was inactive.
Consider `CC(C)N1C(=O)c2ccccc2C1=O`, for which the Potency result in [1], in assay [2], in assay [5] and in [6] was “inactive” throughout. Also, the compound was called inactive in assay [3], in assay [4] and in assay [7].
As for `CCC(C)OC(=O)N1CCCCC1CCO` (centres undefined), the Potency entry in assay [1], in [2], in assay [5], in [6], in [9] and in assay [10] was “inactive” each time. In addition, the call in [3], in [4] and in [7] was inactive.
Turning to `CC(C)CCCCCCN`, the Potency result in assay [1], in [2], in assay [5] and in [6] was “inactive” in each case. For the same compound, the result in assay [3], in [4] and in assay [7] was inactive.

Values taken from PubChem BioAssay (Tox21).
